{"source": "the supplement of paper PMC10127200", "note": "Counter-ions that a name gives are not always drawn."}
{"tested_on": "DU145", "test": "Euclidean distance of Cell Painting phenotypic profile (signed KS, 77 features) to DMSO centroid (dimensionless distance); 5 or 10 uM (library dependent); higher = stronger phenotypic change vs DMSO (phenoactivity)", "conditions": "48 h", "summary_of_the_method": "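Five cancer lines, together with a healthy fibroblast line, received library compounds for 48 h at a library-dependent 10 or 5 uM and 0.1% DMSO final. Harmony then derived 77 features from confocal 20X images (9 fields/well) of the stained cells, scoring each as a signed Kolmogorov-Smirnov statistic against same-plate vehicle wells. After plate-position correction, correlation weighting and replicate averaging at the top dose, phenoactivity was taken as each profile's Euclidean distance to the median vehicle profile.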"}
{"smiles": "CC(C)CC(=O)Nc1n[nH]c2c1CN(C(=O)C1CCN(C)CC1)C2(C)C", "Euclidean distance": 2.9}
{"smiles": "COc1ccc(CNCc2cccc3ccccc23)cc1", "Euclidean distance": 0.984}
{"smiles": "CCN(CC)CCCC(C)Nc1ccnc2cc(Cl)ccc12", "note": "(stereo not given) [Chloroquine Phosphate]", "Euclidean distance": 2.7}
{"smiles": "COc1ccc(-c2oc3c(CC=C(C)C)c(O[C@@H]4O[C@H](CO)[C@@H](O)[C@H](O)[C@H]4O)cc(O)c3c(=O)c2O[C@@H]2O[C@@H](C)[C@H](O)[C@@H](O)[C@H]2O)cc1", "note": "[Icariin]", "Euclidean distance": 0.973}
{"smiles": "COc1cc(C(=O)NC2CCCNC2)cc(OC)c1OC", "note": "(stereo not given) [Troxipide]", "Euclidean distance": 1.81}
{"smiles": "CO[C@H]1CC[C@H](N2C(=O)CNc3ncc(-c4ccc(C(C)(C)O)nc4)nc32)CC1", "Euclidean distance": 2.56}
{"smiles": "O=C(O)c1cc(-c2ccc(F)cc2F)ccc1O", "note": "[Diflunisal]", "Euclidean distance": 1.05}
{"smiles": "Cc1ccc(-n2sc(=O)n(Cc3ccc(F)cc3)c2=O)cc1", "Euclidean distance": 0.775}
{"smiles": "COc1cc2ncnc(Nc3cccc(Cl)c3F)c2cc1OC(=O)N1CCN(C)C[C@H]1C", "Euclidean distance": 1.72}
{"smiles": "COc1ccc(CNC(=O)Nc2ncc([N+](=O)[O-])s2)cc1", "Euclidean distance": 0.841}
{"smiles": "CC1Oc2cc(cnc2N)-c2c(nn(C)c2C#N)CN(C)C(=O)c2ccc(F)cc21", "note": "(stereo not given)", "Euclidean distance": 1.34}
{"smiles": "CC(C)C[C@H](NC(=O)[C@H](Cc1ccccc1)NC(=O)c1cnccn1)B(O)O", "note": "[Bortezomib]", "Euclidean distance": 6.56}
{"smiles": "CN(C)CCOC(c1ccccc1)c1ccccc1.Cn1c(=O)c2[nH]c(Cl)nc2n(C)c1=O", "note": "[Dimenhydrinate]", "Euclidean distance": 1.72}
{"smiles": "O=C(Nc1ccc(S(=O)(=O)Nc2ccccc2Cl)c(Cl)c1)c1ccccn1", "Euclidean distance": 0.6}
{"smiles": "CCCCC(C)(O)C/C=C/[C@H]1[C@H](O)CC(=O)[C@@H]1CCCCCCC(=O)OC", "note": "(mixture of isomers) [Misoprostol]", "Euclidean distance": 1.06}
{"smiles": "NCC(=O)CCC(=O)O", "note": "[5-Aminolevulinic acid HCl]", "Euclidean distance": 1.81}
{"smiles": "Cc1cccc(-c2[nH]ncc2-c2ccc3ncccc3n2)n1", "Euclidean distance": 0.91}
{"smiles": "CCOC(=O)[C@H](CCc1ccccc1)N[C@@H](C)C(=O)N1Cc2ccccc2C[C@H]1C(=O)O", "note": "[Quinapril HCl]", "Euclidean distance": 0.942}
{"smiles": "CS(=O)(=O)CCNCc1ccc(-c2ccc3ncnc(Nc4ccc(OCc5cccc(F)c5)c(Cl)c4)c3c2)o1", "note": "[Lapatinib ditosylate monohydrate]", "Euclidean distance": 2.25}
{"smiles": "CS(=O)(=O)CCNCc1ccc(-c2ccc3ncnc(Nc4ccc(OCc5cccc(F)c5)c(Cl)c4)c3c2)o1", "note": "[Lapatinib]", "Euclidean distance": 2.2}
{"smiles": "Clc1ccc(COC(Cn2ccnc2)c2ccc(Cl)cc2Cl)cc1", "note": "(stereo not given) [Econazole]", "Euclidean distance": 0.98}
{"smiles": "COc1ccc(-c2cc(=O)c3c(O)cc(O[C@@H]4O[C@H](CO[C@@H]5O[C@@H](C)[C@H](O)[C@@H](O)[C@H]5O)[C@@H](O)[C@H](O)[C@H]4O)cc3o2)cc1O", "note": "[Diosmin]", "Euclidean distance": 1.01}
{"smiles": "COc1cnc(-n2cnc(C)n2)c2[nH]cc(C(=O)C(=O)N3CCN(C(=O)c4ccccc4)CC3)c12", "Euclidean distance": 0.792}
{"smiles": "O=C(NNc1ccccc1)c1ccncc1", "Euclidean distance": 0.814}
{"smiles": "CCCc1nc2c(C)cc(-c3nc4ccccc4n3C)cc2n1Cc1ccc(-c2ccccc2C(=O)O)cc1", "note": "[Telmisartan]", "Euclidean distance": 1.03}
{"smiles": "CC/C(=C(\\c1ccc(O)cc1)c1ccc(OCCN(C)C)cc1)c1ccccc1", "note": "[4-Hydroxytamoxifen]", "Euclidean distance": 2.16}
{"smiles": "CC(=O)OCC1=C(C(=O)O)N2C(=O)[C@@H](NC(=O)CSC(=NC(C)C)NC(C)C)[C@H]2SC1", "note": "[Cefathiamidine]", "Euclidean distance": 1.41}
{"smiles": "CNCCc1ccccn1", "note": "[Betahistine mesylate]", "Euclidean distance": 1.17}
{"smiles": "CC(C)N(C[C@H]1O[C@@H](n2cnc3c(N)ncnc32)[C@H](O)[C@@H]1O)[C@H]1C[C@@H](CCc2nc3cc(C(C)(C)C)ccc3[nH]2)C1", "Euclidean distance": 1.3}
{"smiles": "COc1ccc(OC)c(C(O)CNC(=O)CN)c1", "note": "(stereo not given) [Midodrine]", "Euclidean distance": 0.468}
{"smiles": "Cc1ccccc1-c1cc(N2CCN(C)CC2)ncc1N(C)C(=O)C(C)(C)c1cc(C(F)(F)F)cc(C(F)(F)F)c1", "note": "[Netupitant]", "Euclidean distance": 0.595}
{"smiles": "COc1nc(C)cnc1NS(=O)(=O)c1cccnc1-c1ccc(-c2nnco2)cc1", "note": "[Zibotentan (ZD4054)]", "Euclidean distance": 0.656}
{"smiles": "CC(CN1c2ccccc2Sc2ccccc21)N(C)C", "note": "(stereo not given) [Promethazine HCl]", "Euclidean distance": 1.47}
{"smiles": "Clc1ccc2c(c1)C(N1CCNCC1)=Nc1ccccc1O2", "note": "[Amoxapine]", "Euclidean distance": 1.12}
{"smiles": "CCCc1nn(C)c2c(=O)[nH]c(-c3cc(S(=O)(=O)N4CCN(C)CC4)ccc3OCC)nc12", "note": "[Sildenafil]", "Euclidean distance": 0.716}
{"smiles": "CCN(CC)CCOCCOC(=O)C1(c2ccccc2)CCCC1", "note": "[Pentoxyverine Citrate]", "Euclidean distance": 0.661}
{"smiles": "C=CC(=O)Nc1cccc(Oc2nc(Nc3ccc(N4CCN(C)CC4)cc3)nc3ccsc23)c1", "Euclidean distance": 2.73}
{"smiles": "CC(=O)/N=c1/sc(S(N)(=O)=O)nn1C", "note": "[Methazolamide]", "Euclidean distance": 0.818}
{"smiles": "Nc1nc(NC2CC2)c2ncn([C@H]3C=C[C@@H](CO)C3)c2n1", "note": "[Abacavir sulfate]", "Euclidean distance": 1.39}
{"smiles": "CN(C)C1CCN(C(=O)c2ccc(NC(=O)Nc3ccc(-c4nc(N5CCOCC5)nc(N5CCOCC5)n4)cc3)cc2)CC1", "Euclidean distance": 1.98}
